AHR activator: AHR activators, primary screen, cell-based, luminescence, luciferase reporter, human; AHR-responsive luciferase reporter cells; activation, % at 5 µM; actives 2.5% (n = 320,000); AID 2796, 2010; in the data active means activation above about 47%;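 further: 0% = vehicle wells and 100% = reference agonist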
sPLA2-III inh: human group III sPLA2 inhibitors, primary screen, biochemical, QFRET, BODIPY PC-A2 liposome substrate; Group 3 secretory phospholipase A2 (Homo sapiens), Q9NZ20; QFRET BODIPY PC-A2 liposome hydrolysis, fluorescence; inhibition, % at 12.2 µM; actives 0.56% (n = 370,000);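 active means inhibition above mean plus 3 SD of compounds lying within the high and low control bounds, cut at about 19% in these data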;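 further: 0% = median of test compound wells and 100% = no enzyme DMSO wells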
PLC-gamma1 inh: PLC-gamma1 enzyme inhibitors, primary screen, biochemical, fluorescence, purified enzyme | 1-phosphatidylinositol 4,5-bisphosphate phosphodiesterase gamma-1 (Homo sapiens), P19174 | fluorogenic substrate | inhibition, % at 12.2 µM | actives 0.84% (n = 370,000) | AID 720700, 2013
PLC-beta3 inh: human PLC-beta3 inhibitors, primary screen, biochemical, fluorescence; 1-phosphatidylinositol 4,5-bisphosphate phosphodiesterase beta-3 (Homo sapiens), Q01970; Purified PLC-beta3, fluorogenic substrate; inhibition, % at 12.2 µM; actives 0.18% (n = 370,000); AID 720704, 2013; in the data active means inhibition above about 11%;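 further: 0% = median of compound wells on plate and 100% = full blocker control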
Target sequence (Q01970 whole entry, looked up): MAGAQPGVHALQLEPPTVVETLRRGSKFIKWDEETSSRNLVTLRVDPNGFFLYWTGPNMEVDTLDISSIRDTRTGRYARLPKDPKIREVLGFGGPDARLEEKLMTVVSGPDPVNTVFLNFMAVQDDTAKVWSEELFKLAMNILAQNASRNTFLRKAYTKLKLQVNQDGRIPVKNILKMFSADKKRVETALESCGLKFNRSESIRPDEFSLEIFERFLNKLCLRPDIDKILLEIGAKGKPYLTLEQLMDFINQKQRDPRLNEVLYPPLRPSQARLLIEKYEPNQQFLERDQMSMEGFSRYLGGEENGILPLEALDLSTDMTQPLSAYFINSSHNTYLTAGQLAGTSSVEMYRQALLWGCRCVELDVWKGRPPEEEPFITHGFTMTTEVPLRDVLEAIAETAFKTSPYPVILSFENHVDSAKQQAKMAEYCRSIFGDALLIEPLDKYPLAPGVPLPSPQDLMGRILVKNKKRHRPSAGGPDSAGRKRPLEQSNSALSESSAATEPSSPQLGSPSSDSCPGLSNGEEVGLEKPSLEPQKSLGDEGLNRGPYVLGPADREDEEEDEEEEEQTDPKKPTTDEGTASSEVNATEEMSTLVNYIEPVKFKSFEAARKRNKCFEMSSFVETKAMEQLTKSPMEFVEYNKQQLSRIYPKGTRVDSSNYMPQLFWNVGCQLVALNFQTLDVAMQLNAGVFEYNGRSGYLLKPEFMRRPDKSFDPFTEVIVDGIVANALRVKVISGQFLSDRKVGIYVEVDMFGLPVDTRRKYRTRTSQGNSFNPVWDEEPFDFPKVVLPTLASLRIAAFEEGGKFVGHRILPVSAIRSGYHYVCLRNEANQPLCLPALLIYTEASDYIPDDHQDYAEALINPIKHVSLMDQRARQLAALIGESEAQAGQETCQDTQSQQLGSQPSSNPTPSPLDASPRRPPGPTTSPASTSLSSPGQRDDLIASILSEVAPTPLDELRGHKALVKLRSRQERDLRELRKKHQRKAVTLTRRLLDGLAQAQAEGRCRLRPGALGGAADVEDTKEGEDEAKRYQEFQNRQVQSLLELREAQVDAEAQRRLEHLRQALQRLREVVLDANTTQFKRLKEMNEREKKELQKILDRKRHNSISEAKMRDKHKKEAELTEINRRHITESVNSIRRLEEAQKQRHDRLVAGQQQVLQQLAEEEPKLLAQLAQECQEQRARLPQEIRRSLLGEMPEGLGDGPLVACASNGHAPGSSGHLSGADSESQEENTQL
HIF activator: HIF pathway transcriptional activators, primary screen, cell-based, U2OS HRE-luciferase, luminescence; U2OS HRE-luciferase reporter; normalized: DMSO 0%, desferrioxamine 100%; activation, % at 7.5 µM (by protocol); actives 0.32% (n = 300,000);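 active means mean activation of at least 10% of the iron chelator positive control signal, with at least half of replicates also reaching 10%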
CR mimetic SO: reduction of superoxide in aged yeast, primary screen, HTS; S. cerevisiae aged cells, superoxide DHE fluorescence; stronger effect = lower value; superoxide response (% of plate mean), % at 10 µM; AID 2690, 2010; actives 0.18% (n = 330,000);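 active means superoxide response under a set limit, about three screen SD below normal, cut at about 65% in these data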;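 further: yeast aged for seven days with compound at 30 °C before DHE staining; 100% = average MFI of all compound-treated wells on the plate with controls excluded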
PLCgamma1 ctr: PLC-gamma1 enzyme inhibitors, counter-screen for PLC-beta3 inhibitor project, biochemical, fluorescence; actives 3.1% (n = 3,300); AID 743258, 2014; purified PLC-gamma1, fluorogenic substrate; shares compounds with PLC-gamma1 inh; inhibition, % at 12.3 µM
PLCb3 confirm: PLC-beta3 inhibitor confirmation, biochemical, fluorescence, purified enzyme; shares compounds with PLC-gamma1 inh; fluorogenic substrate fluorescence; inhibition, % at 12.3 µM; actives 1% (n = 3,300); AID 743261, 2014; in the data active means inhibition above about 11%
* = called active by the depositor; . = not tested or not shown. In the library only some 3.9% were active in any assay of this set; here they are far more common. Unless noted, no stated cut-off is given here; in the data, active means inhibition above about 9.5%; inactive means the rest.

SMILES | AHR activator | sPLA2-III inh | PLC-gamma1 inh | PLC-beta3 inh | HIF activator | CR mimetic SO | PLCgamma1 ctr | PLCb3 confirm
O=C1c2ccccc2C(=O)N1CSc1nnc2c3ccccc3n(CCc3ccccc3)c2n1 | -7 | . | . | . | 0 | 95 | . | .
CCC(C)NCCCCOc1ccc(Cl)cc1C (stereo not given) | -1 | 2 | 12* | 4 | 0 | 95 | 7 | 3
CC1CCC(C(C)C)C(OC(=O)C[n+]2cc(-c3ccc(Cl)cc3)n3c2CCC3)C1 (stereo not given) | 2 | 7 | 9.9* | -3 | 0 | 89 | -3 | -1
O=C(CN1C(=O)c2ccccc2S1(=O)=O)N1CCN(Cc2ccc3c(c2)OCO3)CC1 | -2 | 6 | 9.7* | 1 | 2 | 81 | 4 | 4
CCC[C@H]1[C@@H](NC(=O)c2ccc(Cl)cc2)CC[C@@]23CCCN2C(=O)CCC[C@@H]13 | . | 1 | -2 | 0 | . | . | . | .
Cc1ccc(C(C)C)cc1NC(=O)Nc1ccc([N+](=O)[O-])cc1 | 20 | 4 | 5 | 12* | -2 | 111 | 5 | 10
C/C(=N\Nc1ccc(F)cc1F)c1ccccc1O | 4 | 10 | 12* | 2 | 5 | 109 | -6 | -5
COc1ccc(-n2c(N)c(-c3nc4ccccc4n3C)sc2=S)cc1 | 23 | 3 | -5 | -5 | 0 | 96 | . | .
CNC(=O)C1(C)Cc2c(-c3ccc(NC(C)=O)cc3)ccnc2O1 (stereo not given) | . | 0 | -1 | 0 | . | . | . | .
CCCNC(=O)C(Cc1ccc(OC)cc1)NC(=O)c1ccc(Cl)cc1 (stereo not given) | 1 | 4 | 13* | 8 | . | 99 | -6 | 0
CCOc1ccccc1NC(=O)CC(O)(C(F)(F)F)C(F)(F)F | 14 | 6 | 3 | 1 | 0 | 100 | . | .
COc1cccc(C(=O)NNC(=O)CCC(=O)O)c1 | 0 | 10 | 9.9* | -3 | 0 | 101 | -9 | -5
Cc1cccc(N2CCN(C(=O)CCCn3c(=O)c4cccn4c4cccnc43)CC2)c1C | 3 | 3 | 0 | -9 | 0 | 88 | . | .
CCC(Oc1ccccc1)C(=O)Nc1ccccc1OC (stereo not given) | 41 | -7 | 2 | 0 | 0 | 78 | . | .
Cc1ccccc1CNC1CCCCC1 | -2 | 0 | 5 | 12* | 0 | 108 | -4 | -1
COc1ccc(C(=S)N2CCN(c3ccccc3C)CC2)cc1 | 2 | 13 | 13* | 4 | 1 | 93 | -1 | -1
Cc1ccc2cc(CN(CCO)Cc3nnnn3Cc3ccc(F)cc3)c(=O)[nH]c2c1 | 2 | 7 | -63 | -69 | 0 | 100 | . | .
CCOC(=O)C1CCCN(C(=O)CCCn2nnnc2CN2CCC(C)CC2)C1 (stereo not given) | 1 | -1 | -2 | -5 | 0 | 112 | . | .
CCOc1cccc(/C=N\NC(=O)c2cnccn2)c1O | . | -4 | -1 | 4 | . | . | . | .
CCOc1ccccc1NC(=O)COn1nnc2ccccc21 | 7 | 8 | 11* | 4 | 1 | 118 | -4 | -7
COc1ccc(/C=C2\CCC(C3CCCC3)C2=O)cc1 (stereo not given) | 4 | 7 | 10.0* | -5 | 2 | 113 | 2 | 4
C[C@H](CO)N1C[C@H](C)[C@@H](CN(C)C(=O)Nc2ccc(C(F)(F)F)cc2)Oc2c(NS(=O)(=O)c3ccc(F)cc3)cccc2C1=O | 2 | -19 | 3 | 6 | . | 90 | . | .
CCC(=O)Nc1cccc2ccccc12 | 4 | 11 | 11* | -3 | 0 | 102 | 6 | 3
COc1ccc(CNCCS(=O)(=O)NCc2ccc(OC)cc2)cc1 | . | 0 | 13* | 3 | . | . | -8 | -2
